Experimental data published in PubChem BioAssay (Tox21).
Unmarked numbers belong to inactive results. Records with an inconclusive call do not appear. Where a call stands in place of a potency, no number is given. Calls of active or inactive are those of the source. Unless noted, calls follow the shape of the dose curve; as a rule, active = well fitted curve in the direction sought with a large enough effect in the repeat runs; inconclusive = weak or mixed curves; inactive = no such curve, though single readings can be large; an effect the other way counts as inactive or inconclusive.

Assays:
[1] = qHTS assay to identify small molecule antagonists of the glucocorticoid receptor (GR) signaling pathway - cell viability counter screen (AID 720693); also: nearly all actives have a fitted effect of over 55% in size
[2] = qHTS assay for identifying genotoxic compounds that show differential cytotoxicity against isogenic chicken DT40 cell lines with known DNA damage response pathways - wild type cell line (AID 743012); also: nearly all actives have a fitted effect of over 60% in size; also: potency is read from the fitted curve at half-maximal effect
How it was run: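 300 wt DT40 cells/well; cpd (DMSO) pintool-transferred after ~0.5 h at 37 C/5% CO2; 40 h incubation; CellTiter-Glo added, 30 min RT; luminescence read.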

[3] = qHTS assay for identifying genotoxic compounds that show differential cytotoxicity against isogenic chicken DT40 cell lines with known DNA damage response pathways - Rev3 mutant cell line (AID 743014); also: nearly all actives have a fitted effect of over 55% in size; also: potency is read from the fitted curve at half-maximal effect
[4] = qHTS assay for identifying genotoxic compounds that show differential cytotoxicity against isogenic chicken DT40 cell lines with known DNA damage response pathways - Rad54/Ku70 mutant cell line (AID 743015); also: nearly all actives have a fitted effect of over 60% in size; also: potency is read from the fitted curve at half-maximal effect
[5] = qHTS assay to identify small molecule antagonists of the androgen receptor (AR) signaling pathway - cell viability counter screen (AID 743033; also: nearly all actives have a fitted effect of over 45% in size)
[6] = qHTS assay to identify small molecule antagonists of the androgen receptor (AR) signaling pathway using the MDA cell line - cell viability counter screen (AID 743041; also: nearly all actives have a fitted effect of over 45% in size; also: potency is read from the fitted curve at half-maximal effect)
How it was run: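 Cytotoxicity counter screen: MDA-kb2 AR-luc cells, compound + R1881, 16 h, 37C, 0% CO2; CellTiter-Fluor added at 15.5 h, fluorescence read after 30 min.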

[7] = target: Androgen receptor (Homo sapiens) (UniProt P10275); assay: qHTS assay to identify small molecule antagonists of the androgen receptor (AR) signaling pathway (AID 743035; active = well fitted inhibition curve with a large enough effect in the signal ratio in the repeat runs, not every such curve was filed as active; the % refers to the signal ratio)
Chain of Androgen receptor (Homo sapiens) (P10275 whole entry, looked up): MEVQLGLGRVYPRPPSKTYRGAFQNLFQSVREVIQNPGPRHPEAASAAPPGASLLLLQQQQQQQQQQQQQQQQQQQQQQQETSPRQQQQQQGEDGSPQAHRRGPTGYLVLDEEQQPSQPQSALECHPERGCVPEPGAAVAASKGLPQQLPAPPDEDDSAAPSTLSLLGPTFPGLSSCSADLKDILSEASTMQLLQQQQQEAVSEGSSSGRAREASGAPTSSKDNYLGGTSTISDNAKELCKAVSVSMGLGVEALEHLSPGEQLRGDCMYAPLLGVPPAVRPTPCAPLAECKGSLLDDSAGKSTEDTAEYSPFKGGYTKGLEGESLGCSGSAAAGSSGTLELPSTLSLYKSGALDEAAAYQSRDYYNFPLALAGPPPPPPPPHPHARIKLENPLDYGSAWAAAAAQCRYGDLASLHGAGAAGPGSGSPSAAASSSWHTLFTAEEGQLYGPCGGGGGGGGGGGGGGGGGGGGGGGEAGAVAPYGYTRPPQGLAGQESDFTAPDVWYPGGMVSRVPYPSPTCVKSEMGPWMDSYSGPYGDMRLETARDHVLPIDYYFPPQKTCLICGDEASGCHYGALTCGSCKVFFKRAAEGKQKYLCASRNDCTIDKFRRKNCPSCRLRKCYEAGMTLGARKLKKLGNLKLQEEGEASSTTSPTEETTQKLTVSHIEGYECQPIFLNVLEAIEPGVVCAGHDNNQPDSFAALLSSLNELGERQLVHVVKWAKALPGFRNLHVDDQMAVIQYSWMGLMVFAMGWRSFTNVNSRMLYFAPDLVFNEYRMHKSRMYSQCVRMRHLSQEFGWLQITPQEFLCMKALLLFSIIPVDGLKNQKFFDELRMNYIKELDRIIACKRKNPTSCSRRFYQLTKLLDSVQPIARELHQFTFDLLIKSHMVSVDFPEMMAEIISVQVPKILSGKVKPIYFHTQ
How it was run: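 In this cell-based reporter screen, compounds were tested in concentration series against R1881-activated HEK293 cells expressing beta-lactamase under UAS control; after 16 h at 37C, FRET substrate was added and fluorescence read 2 h later.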

[8] = target: Androgen receptor (Homo sapiens) (UniProt P10275); assay: qHTS assay to identify small molecule agonists of the androgen receptor (AR) signaling pathway using the MDA cell line (AID 743040; also: nearly all actives have a fitted effect of over 20% in size)
How it was run: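 Luciferase read-out, ONE-Glo, 30 min RT. Cells: MDA-kb2 AR-luc, MMTV promoter with AR and GR response elements. Compound exposure 16 h, 37C, 0% CO2, after 5 h pre-incubation. qHTS agonist mode.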

[9] = target: Androgen receptor (Homo sapiens) (UniProt P10275); assay: qHTS assay to identify small molecule antagonists of the androgen receptor (AR) signaling pathway using the MDA cell line (AID 743042; also: nearly all actives have a fitted effect of over 55% in size)
How it was run: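 MDA-kb2 breast carcinoma cells carrying MMTV-luciferase (AR/GR responsive) were co-treated with compounds and the agonist R1881 for 16 h at 37C. Inhibition read as ONE-Glo luminescence; CellTiter-Fluor fluorescence measured in parallel for cytotoxicity.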

[10] = target: Androgen receptor (Homo sapiens) (UniProt P10275); assay: qHTS assay to identify small molecule agonists of the androgen receptor (AR) signaling pathway (AID 743036; active = well fitted activation curve with a large enough effect in the signal ratio in the repeat runs, with a control signal flat, not every such curve was filed as active; the % refers to the signal ratio)
How it was run: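 HEK293 cells stably carrying a UAS-driven beta-lactamase reporter (GeneBLAzer AR-UAS-bla-GripTite) were plated at 2,000 cells/well, rested 4 h at 37C, then exposed to compounds in DMSO for 16 h. LiveBLAzer B/G FRET substrate was added for 2 h at room temperature; fluorescence read.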

| SMILES | outcome [1] | Potency [2] | Potency [3] | Potency [4] | Potency [5] | Potency [6] | Potency [7] | outcome [8] | Potency [9] | outcome [10] |
| --- | --- | --- | --- | --- | --- | --- | --- | --- | --- | --- |
| COCCOCCOCCOCCOCCO | inactive | inactive | inactive | inactive | inactive | inactive |  |  |  |  |
| CCCCCCCC/C=C\CCCCCCCC(=O)OCCCC | inactive | inactive | inactive | inactive | inactive | inactive |  |  |  |  |
| CO[C@@H]1[C@@H](OC(N)=O)[C@@H](O)[C@H](Oc2ccc3c(O)c(NC(=O)c4ccc(O)c(CC=C(C)C)c4)c(=O)oc3c2C)OC1(C)C | inactive | inactive | inactive | inactive | inactive | inactive |  |  |  |  |
| c1ccc2c(c1)ccc1c3ccccc3ccc21 | inactive | inactive | inactive | inactive | inactive | inactive |  |  |  |  |
| CC(=O)NCCCCCC(=O)O | inactive | inactive | inactive | inactive | inactive | inactive |  |  |  |  |
| OCCCCC(O)CO (stereo not drawn) | inactive | inactive | inactive | inactive | inactive | inactive |  |  |  |  |
| FC(F)(F)c1ccccc1-n1ccnc1 | inactive | inactive | inactive | inactive | inactive | inactive |  |  |  |  |
| O=S(=O)(O)CCN1CCN(CCO)CC1 | inactive | inactive | inactive | inactive | inactive | inactive |  |  |  |  |
| C=C(C)C(=O)OCCOP(=O)(O)OCCOC(=O)C(=C)C | inactive | inactive | inactive | inactive | inactive | inactive |  |  |  |  |
| C[Si](C)(C)C | inactive | inactive | inactive | inactive | inactive | inactive |  |  |  |  |
| CCN1CCc2nc(N)oc2CC1 | inactive | inactive | inactive | inactive | inactive | inactive |  |  |  |  |
| C[C@@H](O)[C@H]1C(=O)N2C(C(=O)O)=C(SCCN=CN)C[C@H]12 | inactive | inactive | inactive | inactive | inactive | inactive |  |  |  |  |
| COCCOC(=O)C1=C(C)NC(C)=C(C(=O)OC(C)C)C1c1cccc([N+](=O)[O-])c1 (stereo not drawn) | inactive | 26.6 µM (active) | 26.6 µM (active) | 23.7 µM (active) | inactive | inactive |  |  |  |  |
| Cc1c(I)c(=O)n(-c2ccccc2)n1C | inactive | inactive | inactive | inactive | inactive | inactive |  |  |  |  |
| NNc1nnc(NN)c2ccccc12 | inactive | inactive | inactive | inactive | inactive | inactive |  |  |  |  |
| BrCCCCCBr | inactive | inactive | inactive | inactive | inactive | inactive |  |  |  |  |
| CN(C)CCOCCO | inactive | inactive | inactive | inactive | inactive | inactive |  |  |  |  |
| O=C(NCC(O)CO)c1c(I)c(C(=O)NCC(O)CO)c(I)c(N(CCO)C(=O)CO)c1I (stereo not drawn) | inactive | inactive | inactive | inactive | inactive | inactive |  |  |  |  |

| SMILES | outcome [1] | Potency [2] | Potency [3] | Potency [4] | Potency [5] | Potency [6] | Potency [7] | outcome [8] | Potency [9] | outcome [10] |
| --- | --- | --- | --- | --- | --- | --- | --- | --- | --- | --- |
| Nc1ccc([N+](=O)[O-])c(N)c1 | inactive | inactive | inactive | inactive | inactive | 59.6 µM (active) |  |  |  |  |
| O=S(=O)(O)c1ccc2cc(O)c(S(=O)(=O)O)cc2c1 | inactive | inactive | inactive | inactive | inactive | inactive |  |  |  |  |
| O=C(CS(=O)Cc1ccco1)NC/C=C\COc1cc(CN2CCCCC2)ccn1 (stereo not drawn) | inactive | inactive | inactive | inactive | inactive | inactive |  |  |  |  |
| c1ccc2nccnc2c1 | inactive | inactive | inactive | 63.1 µM (active) | inactive | inactive |  |  |  |  |
| CC1=C(C(=O)O)N2C(=O)[C@@H](NC(=O)[C@H](N)c3ccc(O)cc3)[C@H]2SC1 | inactive | inactive | inactive | inactive | inactive | inactive |  |  |  |  |
| N[C@@H](CCC(=O)N[C@@H](CS)C(=O)NCC(=O)O)C(=O)O | inactive | inactive | inactive | inactive | inactive | inactive |  |  |  |  |
| O=C(O)c1ccc(Cl)cc1Cl | inactive | inactive | inactive | inactive | inactive | inactive |  |  |  |  |
| O=C(O)Cc1ccc(Cl)cc1Cl | inactive | 61.1 µM (active) | 27.3 µM (active) |  | inactive | inactive | inactive | inactive | inactive |  |
| C[C@H](CCC(=O)O)[C@H]1CC[C@H]2[C@@H]3C(=O)C[C@@H]4CC(=O)CC[C@]4(C)[C@H]3CC(=O)[C@]12C | inactive | inactive | inactive |  | inactive |  |  |  |  |  |
| Nc1ncnc(Nc2ccccc2)n1 | inactive | inactive | inactive | inactive | inactive | inactive |  |  |  |  |
| CN1CCN(CC(=O)N2c3ccccc3C(=O)Nc3cccnc32)CC1 | inactive | inactive | inactive | inactive |  | inactive |  |  |  |  |
| COc1ccc(S(=O)(=O)N2c3ccc(Cl)cc3[C@@](O)(c3ccccc3Cl)[C@H]2C(=O)N2CCC[C@@H]2C(N)=O)cc1OC | inactive | inactive | inactive |  | inactive | inactive |  |  |  |  |
| O=C1c2cccc3c2[C@H](CCC3)CN1[C@@H]1CN2CCC1CC2 | inactive | 11.9 µM (active) |  | 23.7 µM (active) |  |  |  |  |  |  |
| COC(=O)c1ccccc1C(=O)c1ccc(OCCN2CCCCC2)cc1 | inactive | 1.88 µM (active) | 1.06 µM (active) | 2.11 µM (active) | inactive | inactive |  |  |  |  |
| C=COCCOCCOCCOC=C | inactive | inactive | inactive |  | inactive | inactive | inactive | inactive | inactive | inactive |
| CN=C(NC#N)Nc1ccc(C2=NNC(=O)CC2C)cc1 (stereo not drawn) | inactive | inactive | inactive | inactive | inactive | inactive |  |  |  |  |
| Cc1ccc(S(=O)(=O)O)c(C)c1 | inactive | inactive | inactive | inactive | inactive | inactive |  |  |  |  |
| ClCCCl | inactive | inactive | inactive |  | inactive | inactive |  |  |  |  |
